PubChem BioAssay AID1347076 (National Center for Advancing Translational Sciences (NCATS), 2019)
Out of some 400,000 compounds screened, about 13,000 (3.2%) were called active. Where a call stands in place of a potency, no number is given. About 18% were inconclusive and are not listed. This is one part of a sample in which actives are shown more often than they occur. Calls come from the whole dose curve; as a rule, active = well fitted cell-killing curve with a large enough effect; inconclusive = small, poorly fitted or top-dose-only effect, or effect the other way; inactive = flat fitted curve, though single readings scatter.
Potency is the fitted concentration of half-maximal effect.

Assay: qHTS assay for MDR1-selective chemotherapeutics: Primary screen using the drug-selected MDR subline cells KB-V1; note: nearly all actives have a fitted effect of over 60% in size
Details: KB-V1 MDR cells viability, CellTiter-Glo, 72 h; series mostly up to 46.1 µM
Procedure, shortened: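 Following 72 h at 37 degrees C with compound, KB-V1 cell viability was read by CellTiter-Glo luminescence, medium being phenol-red-free DMEM plus 10% FBS; concentration-response parameters came from normalized, curve-fitted qHTS data.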
In the case of `COc1ccc(NC(=O)C[C@H]2C(=O)N(CCc3ccccc3)C[C@@H]2C)cc1`, the Potency is reported as “inactive”.
For `O=C(C[C@H]1CC[C@@H](NC(=O)c2ccncc2)[C@@H](CO)O1)NCC1CC1`, the Potency was “inactive”.
With `O=C(CSc1nc2cccc(F)c2c(=O)n1-c1ccccc1)Nc1ccc2c(c1)CCC2` the Potency was “inactive”.
In the case of `CC1=C(C(=O)N2CCOCC2)CC(CC(=O)NCc2ccco2)C(=O)N1Cc1ccc(F)cc1` (stereo not drawn), the Potency is reported as “inactive”.
With `Cc1cc(C)n(-c2nc(C(F)(F)F)nc3ccccc23)n1` the Potency was “inactive”.
With `Cc1cc2nn(-c3ccc(Cl)cc3)nc2cc1NC(=O)C(C)C` the Potency was “inactive”.
With `COC(=O)c1sccc1S(=O)(=O)N(CC(=O)Nc1ccc(C)c(F)c1)c1ccc(C)c(C)c1` the Potency was “inactive”.
For `CCOC(=O)C1=CC[C@@H](c2ccccc2)N(S(=O)(=O)c2ccc(C)cc2)[C@H]1c1ccc(CC)cc1`, the Potency was “inactive”.
In the case of `CCOC(=O)C1CCCN(C(=O)c2cccc(S(=O)(=O)N3CCOCC3)c2)C1` (stereo not drawn), the Potency is reported as “inactive”.
In the case of `O=C(Nc1ccccc1Br)c1cc(CN2CCCC2)on1`, the Potency is reported as “inactive”.
In the case of `COc1ccc(CN2C[C@H]3CON(C)[C@H]3C[C@H]2c2ccc(-c3cccc(F)c3)cc2)cc1`, the Potency is reported as “inactive”.
For `C[C@H]1CN([C@@H](C)CO)C(=O)c2cc(C3=CCCCC3)cnc2O[C@@H]1CN(C)C(=O)Cc1ccccc1`, the Potency was “inactive”.
For `Cc1cc(C)cc(NS(=O)(=O)c2ccc3[nH]cc(C(=O)N4CCCCC4)c(=O)c3c2)c1`, the Potency was “inactive”.
For `Cc1ccc(OCC(=O)NC(C)c2ccccc2)c([N+](=O)[O-])n1` (stereo not drawn), the Potency was “inactive”.
For `COc1ccc(S(=O)(=O)N2CCC(C(=O)NCCC(=O)NCCc3cccc(F)c3)CC2)cc1`, the Potency was “inactive”.
With `COc1ccc(C(=O)Nc2cc(C)ccc2NC(=O)COc2ccccc2)cc1` the Potency was “inactive”.
With `CCOc1ncccc1C(=O)Nc1ccc(S(=O)(=O)Nc2nc(C)cc(C)n2)cc1` the Potency was 20.6 µM (active).
In the case of `COc1ccc2cc(C(=O)O)n(CC(=O)c3ccccc3)c2c1`, the Potency is reported as “inactive”.
With `COCCn1c(SCC(=O)c2cc(C)ccc2C)nc2cc(C(=O)NC3CCCC3)ccc2c1=O` the Potency was “inactive”.
For `COc1cccc(C(=O)Nc2nc3ccc(S(C)(=O)=O)cc3s2)c1`, the Potency was “inactive”.
For `O=C1CCc2cc(S(=O)(=O)Nc3cccc(Oc4ccccc4)c3)ccc2N1`, the Potency was “inactive”.
For `CC(C)OC(=O)CC(=O)CC(O)c1cccc([N+](=O)[O-])c1` (stereo not drawn), the Potency was “inactive”.
With `CCN(CC)CCN(C)C(c1ccnc2ccccc12)c1nnnn1-c1ccc2c(c1)OCCO2` (stereo not drawn) the Potency was “inactive”.
In the case of `CC1(C)SC2c3ccccc3C(=O)N2[C@@H]1C(=O)NCc1ccco1` (stereo partly drawn), the Potency is reported as “inactive”.
In the case of `Cc1ccc(-c2nc(-c3cccnc3)sc2CC(=O)Nc2ccc(C)c(Cl)c2)cc1`, the Potency is reported as 8.2 µM (active).
In the case of `Cc1nc2ccccc2c2oc(C(=O)NCCCN3CCC(C)CC3)cc12`, the Potency is reported as “inactive”.
With `O=S1(=O)CC(N2CCC(Cc3ccccc3)CC2)CN1Cc1ccccc1` (stereo not drawn) the Potency was “inactive”.
In the case of `O=c1[nH]c(CN2CCN(S(=O)(=O)c3ccc4c(c3)OCCO4)CC2)nc2sc3c(c12)CCCC3`, the Potency is reported as “inactive”.
In the case of `O=C(NCC(c1cccs1)N1CCOCC1)c1cc(-c2ccccn2)nc2ccccc12` (stereo not drawn), the Potency is reported as “inactive”.
In the case of `Nc1nc2ncccn2c1-c1ccccc1`, the Potency is reported as “inactive”.
For `CCc1ccc(NC(=O)CN2CCSc3ccc(S(=O)(=O)N4CCCC4)cc32)cc1`, the Potency was 7.31 µM (active).
In the case of `CC(=O)Nc1ccc(SCC(=O)Nc2ccccc2Oc2ccccc2)cc1`, the Potency is reported as 4.61 µM (active).
With `Cc1cc(C(=O)N2CCCC2(C)C(=O)O)c(C)o1` (stereo not drawn) the Potency was “inactive”.
With `O=C1c2ccccc2C(=O)N1c1ccc(S(=O)(=O)N2CCOCC2)c2ccccc12` the Potency was “inactive”.
With `COCCNC(=O)C1CCCN(Cc2ccccc2Cl)CC1` (stereo not drawn) the Potency was “inactive”.
For `CN(C)CCCN(C(=O)c1ccc(S(=O)(=O)N2CCCCCC2)cc1)c1nc2ccc(Br)cc2s1`, the Potency was 23.1 µM (active).
For `CC(=O)N1CCCc2cc(S(=O)(=O)N3CCCC(C(=O)N4CCN(c5cccc(Cl)c5)CC4)C3)ccc21` (stereo not drawn), the Potency was 16.4 µM (active).
In the case of `CSc1ccc(S(=O)(=O)NC2CCCCC2)cc1`, the Potency is reported as “inactive”.
In the case of `C=CCNC(=O)c1ccc2nc(-c3ccco3)c(-c3ccco3)nc2c1`, the Potency is reported as “inactive”.
With `CNC(=S)NNC(=O)c1sccc1OCc1ccccc1` the Potency was “inactive”.
With `OC(c1ccc(Cl)cc1)c1ncc(-c2ccc(Cl)cc2)[nH]1` (stereo not drawn) the Potency was “inactive”.
With `COc1ccccc1N1CCN(C(=O)C2CCN(S(=O)(=O)c3c(C)noc3/C=C/c3ccc(C)cc3)CC2)CC1` the Potency was “inactive”.
In the case of `O=C(Nc1ccc(OC(F)(F)F)cc1)c1ccc2c(c1)no[n+]2[O-]`, the Potency is reported as 20.6 µM (active).
In the case of `CCOc1ccc(NC(=O)c2ccccc2NS(C)(=O)=O)cc1`, the Potency is reported as “inactive”.
In the case of `CCCCN1CC(N2CCN(Cc3cccc(C)c3)CC2)CS1(=O)=O` (stereo not drawn), the Potency is reported as “inactive”.
With `COc1ccccc1CC(=O)Nc1ccc([N+](=O)[O-])cc1OC` the Potency was 16.4 µM (active).
In the case of `Nc1ncnc2c1ncn2[C@@H]1O[C@H](C(=O)NCC(F)(F)F)[C@@H](O)[C@H]1O`, the Potency is reported as “inactive”.
In the case of `COc1ccc(C(=O)NC2CC2)cc1OC1CCN(C/C=C/c2ccccc2)CC1`, the Potency is reported as 16.4 µM (active).
For `COc1ccc(-c2nc(CN3CCC(C(=O)NCc4ccccc4)CC3)c(C)o2)cc1OC`, the Potency was “inactive”.
In the case of `COc1cc([N+](=O)[O-])ccc1NC(=O)CN1CCCC1`, the Potency is reported as “inactive”.
With `O=C(OCc1ccccc1)N1CCC2CC1c1cc(N3CCN(S(=O)(=O)c4cc(Cl)cc(Cl)c4)CC3)ccc12` (stereo not drawn) the Potency was “inactive”.
With `Cc1cccc(NC(=O)C2CCN(C(=O)NC3CCCCC3)CC2)c1` the Potency was “inactive”.
In the case of `CCOC(=O)c1cc2cc(C)ccc2[nH]1`, the Potency is reported as “inactive”.
For `COc1cccc(/C=N/NC(=O)c2cccc([N+](=O)[O-])c2)c1OS(=O)(=O)c1ccc(C)cc1`, the Potency was 16.4 µM (active).
In the case of `COc1cc(NC(=O)CCn2nc(C)cc2C)cc(OC)c1OC`, the Potency is reported as “inactive”.
With `O=S(=O)(c1cccs1)N1CCN(Cc2ccccc2)CC1` the Potency was 16.4 µM (active).
With `NS(=O)(=O)c1ccc(NC(=O)C(=O)Nc2ccc3nc4n(c(=O)c3c2)CCCCC4)cc1` the Potency was “inactive”.
In the case of `Cc1ccc(S(=O)(=O)N2C[C@H]3n4c(=O)ccc(=O)n4C[C@H](OC(=O)NC4CCCC4)[C@@]3(O)C2)cc1`, the Potency is reported as “inactive”.
In the case of `Cc1sc2ncnc(SCC(=O)NC3CCS(=O)(=O)C3)c2c1C` (stereo not drawn), the Potency is reported as “inactive”.
In the case of `CCN(C(=O)CSc1nnc(-c2ccncc2)o1)c1ccccc1`, the Potency is reported as “inactive”.
In the case of `COc1ccc(N=Cc2c(O)[nH]c3ccccc23)cc1OC`, the Potency is reported as 6.51 µM (active).
With `CN1OC[C@@H]2CN(C(=O)c3cccc4ccccc34)[C@H](c3ccc(N4CCCCC4)cc3)C[C@@H]21` the Potency was “inactive”.
In the case of `Cc1ccc2nc(CN3CCN(S(=O)(=O)c4ccc(C)c(C)c4)CC3)oc2c1`, the Potency is reported as “inactive”.
With `Cc1ccnc(N2CCC(C(=O)NC3CCCCCC3)CC2)n1` the Potency was 16.4 µM (active).
With `COc1ccc(C(=O)NC(=S)NNC(=O)CCc2ccccc2)cc1` the Potency was 6.51 µM (active).
In the case of `CCN(CC)c1cc(NC2CCCCC2)c2c3c(onc13)-c1ccccc1C2=O`, the Potency is reported as “inactive”.
For `O=C(COC(=O)/C=C/c1ccc(Cl)cc1)NC1CCS(=O)(=O)C1` (stereo not drawn), the Potency was “inactive”.
In the case of `O=c1cc(CCl)nc2scc(-c3ccccc3)n12`, the Potency is reported as “inactive”.
In the case of `C=C1C(=O)OC2C1CCC(C)=CCCC1(C)OC21` (stereo not drawn), the Potency is reported as “inactive”.
In the case of `COc1cccc(CC(=O)N2CCCC(CCC(=O)N3CCN(c4ccccn4)CC3)C2)c1` (stereo not drawn), the Potency is reported as “inactive”.
For `Cc1cccc2nc(CSc3nc4[nH]ncc4c(=O)n3-c3cccc(Cl)c3)cc(=O)n12`, the Potency was 23.1 µM (active).
For `O=C(NCc1ccc(F)cc1)c1cc(C2CCCCN2C(=O)c2cccs2)on1` (stereo not drawn), the Potency was “inactive”.
For `Cc1cc2nc(-c3ccco3)c(Cc3cccc(F)c3)n2c(C)c1Br`, the Potency was “inactive”.
In the case of `C[C@@H]1CN([C@H](C)CO)C(=O)CCCn2nncc2CO[C@@H]1CN(C)C(=O)OCc1ccccc1`, the Potency is reported as “inactive”.
With `O=C(CSc1oc(-c2ccccc2)nc1S(=O)(=O)c1ccc(Br)cc1)NC1CCCCC1` the Potency was “inactive”.
For `CC1CCCN(CC(=O)Nc2cc(Cl)ccc2Oc2ccccc2)C1` (stereo not drawn), the Potency was “inactive”.
For `CO[C@H]1O[C@@H]2O[C@@]3(C)CC[C@@H]4[C@@H](C)CC[C@@H]([C@H]1C)[C@@]24OO3`, the Potency was “inactive”.
With `CS(=O)(=O)N(Cc1nc2sc3c(c2c(=O)[nH]1)CCCC3)C1CCCCC1` the Potency was 16.4 µM (active).
With `O=C(Nc1cccc2ccccc12)N1CCN(Cc2ccc3c(c2)OCO3)CC1` the Potency was 16.4 µM (active).
With `CCOC(=O)N1CCN(C(=O)c2ccccc2N(Cc2ccccc2)S(=O)(=O)c2ccc(OC)cc2)CC1` the Potency was 20.6 µM (active).
For `CC1(C(=O)NS(=O)(=O)c2cccc(F)c2)CCN1C(=O)Cc1ccc(Cl)cc1Cl` (stereo not drawn), the Potency was “inactive”.
For `CC(C)(C)OC(=O)N1CCC(c2c(C(=O)N3CCN(c4cccc(Cl)c4)CC3)cnn2-c2cccc(Cl)c2)CC1`, the Potency was “inactive”.
In the case of `CC(C)C1CC2=C(C(=O)OC(C)(C)O2)C(c2ccc(F)cc2)O1` (stereo not drawn), the Potency is reported as “inactive”.
For `CC1(C(=O)NS(=O)(=O)C2CC2)CCCN(C(=O)CSc2ccccc2)C1` (stereo not drawn), the Potency was “inactive”.
With `CNC(=O)C[C@H]1C(=O)N(c2ccc(OC)cc2)C[C@@H]1Cc1ccccc1` the Potency was “inactive”.
In the case of `O=S1(=O)CC(N2CCN(Cc3ccccc3F)CC2)CN1Cc1cn(Cc2ccccc2)nn1` (stereo not drawn), the Potency is reported as “inactive”.
For `COc1ccc2nc(N3CCCC(O)C3)c(C#N)cc2c1` (stereo not drawn), the Potency was “inactive”.
With `CCCN(CCC)C(=O)Cn1c(=O)n(-c2ccc(Cl)cc2)c(=O)c2c3c(sc21)CCCCC3` the Potency was “inactive”.
In the case of `O=c1c2ccccc2nc2n1C(CSc1ccc(F)cc1)CN2` (stereo not drawn), the Potency is reported as “inactive”.
For `CC(NC(=S)NNS(=O)(=O)c1ccc(C(C)(C)C)cc1)c1ccccc1` (stereo not drawn), the Potency was “inactive”.
In the case of `CCC1(C)Cc2c(sc3nc4n(c(=O)c23)CCCS4)CO1` (stereo not drawn), the Potency is reported as “inactive”.
With `COc1ccccc1CNC(=O)c1cc(-c2cc(F)ccc2OC)n[nH]1` the Potency was “inactive”.
In the case of `COc1ccc(Cl)cc1NC(=O)CSc1nc2ccccc2c2nc(-c3ccccc3)nn12`, the Potency is reported as “inactive”.
In the case of `COc1cccc(C(=O)Nc2ccc3nc4n(c(=O)c3c2)CCCCC4)c1`, the Potency is reported as “inactive”.
In the case of `O=S(=O)(Cc1ccc(Cl)cc1Cl)c1ccc(Cl)cc1`, the Potency is reported as 1.46 µM (active).
With `COc1cc(/C=N/NC(=O)c2ccc(N3CCCC3=O)cc2)ccc1O` the Potency was “inactive”.
In the case of `Cn1c(C(=O)NCCCN2CCCCC2)cc2sccc21`, the Potency is reported as “inactive”.
For `COC(=O)c1c(NC(=O)CSc2nncs2)sc2c1CCCCC2`, the Potency was 23.1 µM (active).
For `Cc1cc(Nc2ccc(Br)cc2)nc2ccccc12`, the Potency was “inactive”.
For `Clc1ccccc1CSc1nnc(-c2ccco2)c(-c2ccco2)n1`, the Potency was 20.6 µM (active).
In the case of `C=CCn1c(C)cc(C2=NNC(=NCC)SC2)c1C`, the Potency is reported as “inactive”.
With `COc1ccc(S(=O)(=O)N2CCC(C(=O)N3CCc4ccccc4C3)CC2)cc1OC` the Potency was 13 µM (active).
In the case of `COc1ccc(Cn2c(=O)oc3ccccc32)cc1`, the Potency is reported as “inactive”.
